# Screens deposited in PubChem BioAssay by several laboratories.
# Rows were chosen to be rich in hits. Some 2.6% of all compounds tested hit in one or more screens of this group.
# TROY signal inh = inhibitors of TROY-driven NF-kB signaling, primary screen, Q293 LMP1-TROYcd cells, NF-kB luciferase, uHTS. AID 1347056, 2019. inhibition, % at 10 µM. Q293 LMP1-TROYcd NF-kB luciferase reporter, 4 h. 0.98% of 360,000 active;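 active means compounds whose plate-normalised and pattern-corrected inhibition of the luciferase reporter signal at the single screening dose is 50% or more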
# LMP1 NFkB inh = EBV LMP1-driven NF-kappaB luciferase reporter inhibitors, primary screen, cell-based, luminescence, single point. LMP1-induced NF-kappaB luciferase reporter cells. inhibition, % at 12.5 µM. 0.69% of 350,000 active. AID 504558, 2011; in the data active means inhibition above about 41%; inconclusive means no clear call, values can overlap the other calls;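 further: 0% = neutral control wells and 100% = reference inhibitor control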
# LGR2 antag = inhibitors of bursicon-induced LGR2 CRE-luciferase signal, primary screen, cell-based, HEK293, CRE-luciferase reporter, bursicon stimulation | inhibition, % at 9.99 µM | 0.35% of 380,000 active | Drosophila bursicon receptor LGR2 (rickets) | bursicon-stimulated, 4 h | AID 720647, 2013;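 active means drop in luminescence signal, shown as inhibition above about 50% in the replicate tests, limit read from the data, passing the limit was not always enough; inconclusive means probably only some replicates passing the limit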;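 further: agonist challenge used bursicon conditioned medium at about half maximal strength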
# EWS-Fli block = EWS/Fli-driven NR0B1 reporter inhibitors, primary screen, A673 cells, NR0B1 luciferase, luminescence, MLPCN library. viability-normalised. inhibition, % at 12.6 µM. 0.67% of 350,000 active. AID 651661, 2012;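 active means mean inhibition of at least 50% after viability correction, with every replicate also passing that limit; inconclusive means mean reaches 50% but only one of two replicates passes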;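 further: firefly luciferase signal divided by Alamar Blue viability fluorescence both relative to DMSO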
# TWEAK Fn14 block = inhibitors of TWEAK-Fn14 signaling, primary screen, luciferase reporter cells, uHTS; TWEAK-stimulated Fn14 reporter cells, luciferase luminescence, 8 h; AID 1159606, 2016; inhibition, % at 10 µM; 2% of 360,000 active; in the data active means inhibition above about 50%
# Active calls of the source: *; ? = inconclusive; · = not tested or not shown.
SMILES,TROY signal inh,LMP1 NFkB inh,LGR2 antag,EWS-Fli block,TWEAK Fn14 block
CO[C@@H]1CN(C)C(=O)c2cc(NC(=O)NC(C)C)ccc2OC[C@H](C)N(C)C[C@H]1C,·,·,-4,-9,·
CC(=O)CSc1nnc(-c2ccc3c(c2)OCO3)o1,31,2,·,·,58*
CCc1ccc(S(=O)(=O)/N=C2\C=C(NS(=O)(=O)c3ccccc3)C(=O)c3ccccc32)cc1,-22,-4,2,-107,-6
O=C(O)c1cc(/C=C/c2ccc(N3CCOCC3)cc2)nc2ccccc12,9,59*,69*,-5,40
O=C(CCN1N=C(c2ccccc2)CCC1=O)NCC1COc2ccccc2O1 (stereo not drawn),12,1,3,3,75*
COc1cc(C(C)=O)ccc1OCC(=O)Nc1ccc(C)c(S(=O)(=O)N2CCCCCC2)c1,63*,26,45,5,84*
C=C1C(=O)[C@]23C[C@H]1CCC2[C@@]1(C)C(C[C@@H]3O)[C@](C)(C(=O)OC)CC[C@@H]1OC(C)=O (stereo partly drawn),37,·,92*,53*,96*
CC1=C(C(=O)OCc2ccc3c(c2)OCO3)C(c2ccc(F)cc2)NC(=O)N1 (stereo not drawn),55*,79*,28,·,87*
C=CC(=O)Nc1cccc(Nc2nc(N[C@H]3CC[C@H](N(C)C)CC3)nc3c2ncn3C(C)C)c1,77*,92*,·,·,99*
CCNC(=O)C1(C)CCN(C(=O)c2ccc(F)cc2Cl)C1 (stereo not drawn),2,·,2,-9,89*
COc1ccc(C(C)NCCC(c2ccc(OC(C)C)cc2)c2ccccc2OC)cc1 (stereo not drawn),-15,-11,99*,?,-2
CCN1CCN(Cc2ccc(NC(=O)Nc3ccc(OC)cc3)cc2)CC1,-29,-11,-10,-55,-16
O=C(Nc1ccc(F)cc1)N[C@H]1C=C[C@@H](CC(=O)N2CCCCC2)O[C@@H]1CO,·,·,38,6,·
O=C(CSc1nnnn1-c1ccccc1Cl)Nc1ccc2c(c1)OCCO2,54*,7,-25,17,76*
CN(Cc1cccc(F)c1)C(=O)CN1CCN(S(=O)(=O)c2ccc3c(c2)OCCCO3)CC1,-7,-3,-1,6,11
CCC(=O)c1ccc(N2CCN(C(=O)c3ccc(F)cc3)CC2)c(F)c1,17,-7,11,7,-4
O=C1NC(=S)N/C1=C/c1ccc2c(c1)OCO2,13,1,43,21,54*
Cc1ccc(S(=O)(=O)N[C@H]2CC[C@H](CC(=O)NC3CCCCC3)O[C@H]2CO)cc1,·,·,2,-5,·
Cn1ccnc1SCC(=O)c1cccc(Br)c1,-24,1,-3,·,-10
Oc1c(CN2CCN(c3ccccn3)CC2)cc(Cl)c2cccnc12,-17,40,·,·,107*
O=C(c1cc(COc2ccc3ncccc3c2)on1)N1CCC(O)CC1,-3,8,8,-12,4
Fc1cccc(-c2ccc(C3[C@H]4CNC[C@@H]3N4CC3CCOCC3)cc2)c1 (stereo partly drawn),·,·,-28,·,·
Fc1ccc(-c2cn3ccccc3n2)cc1,-1,-3,-8,-44,35
Cn1c(/C=N/Nc2nc3ccccc3[nH]2)nc2ccccc21,-43,-16,-3,12,-1
COc1ccc([C@H]2C=C(C(=O)N3CCCCC3)O[C@@H](OCc3ccc(CO)cc3)C2)cc1,·,·,·,-21,·
SMILES,TROY signal inh,LMP1 NFkB inh,LGR2 antag,EWS-Fli block,TWEAK Fn14 block
O=C(CNS(=O)(=O)Cc1ccccc1)NNc1ccccc1,56*,·,-9,4,3
O=C(/C=C/c1cccs1)Nc1nccs1,-33,-25,-13,-35,0
CN(CCNC(=O)C1CCN(S(=O)(=O)N2CCOCC2)CC1)CCc1ccccc1,-13,41*,0,·,-5
Cc1ccc(S(=O)(=O)N(C)C[C@@H]2Oc3ccc(NC(=O)CCC(F)(F)F)cc3CC(=O)N([C@@H](C)CO)C[C@@H]2C)cc1,31,-2,-14,66*,0
Cc1ccc(S(=O)(=O)NCC(=O)OCc2cc(=O)oc3cc(C)ccc23)cc1,2,-5,-5,1,7
COc1ccc(S(=O)(=O)N(C)C[C@H]2Oc3c(NC(=O)CCC(F)(F)F)cccc3C(=O)N([C@H](C)CO)C[C@@H]2C)cc1,1,56*,0,-1,5
C[C@H](CO)N1C[C@H](C)[C@H](CN(C)C(=O)Nc2ccc(C(F)(F)F)cc2)Oc2ccc(NC(=O)c3ccncc3)cc2CC1=O,·,·,-8,-3,·
C[C@H]1CN([C@@H](C)CO)C(=O)c2cc(C#CCc3ccccc3)cnc2O[C@@H]1CN(C)Cc1cccnc1,·,·,-53,-4,·
CC1CCCCC1NC(=O)COC(=O)c1c2c(nc3ccccc13)/C(=C/c1ccco1)CC2 (stereo not drawn),0,-17,·,-10,50*
C[C@H]1CCCCO[C@H](CN(C)C(=O)CCCN(C)C)[C@@H](C)CN([C@@H](C)CO)C(=O)c2cc(NS(=O)(=O)c3ccc(F)cc3)ccc2O1,·,·,12,-3,·
O=C(NCc1ccc(F)cc1)[C@H]1C[C@H]2C(=O)N[C@@H](Cc3ccccc3)C(=O)N2[C@H]1c1ccc(O)cc1,·,·,·,-8,·
Cc1cc(-c2ccc(S(=O)(=O)N(C)c3ccc(C)c(C)c3)s2)on1,23,-3,18,·,17
COc1ccc(NC(=O)N(C)C[C@H]2Oc3c(NS(C)(=O)=O)cccc3C(=O)N([C@H](C)CO)C[C@@H]2C)cc1,·,·,·,-9,·
CO[C@H]1CC[C@@H]2CCN(C)C(=O)[C@@H](C)N(C)C(=O)c3cc(C#N)ccc3OC[C@H]1O2,·,·,-4,3,·
NC(=O)c1ccccc1N/C=C/C(=O)c1ccc(Cl)cc1,-65,-6,·,·,40
O=C(Nc1ccc(Oc2ccc(NC(=O)Nc3ccc([N+](=O)[O-])cc3)cc2)cc1)Nc1ccc([N+](=O)[O-])cc1,26,25,9,33,87*
C[C@H](CO)N1C[C@H](C)[C@H](CN(C)CC2CC2)Oc2cc(C#Cc3ccccc3)ccc2S1(=O)=O,·,·,0,8,·
CC(C)OCCCn1c(SCC(=O)N2CCc3ccccc32)nc2ccccc2c1=O,24,7,·,2,91*
